Experimental data as given in PubChem BioAssay (NCATS).
Records with an inconclusive call do not appear. Calls of active or inactive are those of the source. Unless noted, calls come from the whole dose curve.

How the values were obtained:
[1] = target: Lysosomal acid glucosylceramidase (Homo sapiens) (UniProt P04062); experiment: Glucocerebrosidase-p2 (AID 348; in the data active = potency below about 10 µM; note: potency is the fitted concentration of half-maximal effect); details: purified GBA, blue fluorogenic substrate, 40 min
In short: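 Normal human glucocerebrosidase (0.2 nM) with blue fluorogenic substrate (80 uM final) in citrate/phosphate pH 5.9 with 10mM sodium taurocholate, 0.01% tween-20; 40 min RT, NaOH/glycine stop; fluorescence Ex 365/Em 440; AC50 from a titration from 0.6 nM upwards.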

[2] = AP1 Signaling Pathway (AID 357; active = well fitted curve in either direction with a large enough effect, not every such curve was filed as active;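 note: ME-180 reporter cells stimulated with EGF at its EC50 level; % is set by controls: 0 for no effect and ±100 for the full control effect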); details: ME-180 AP-1-bla reporter, EGF-induced, beta-lactamase ratio, 5 h; series mostly up to 17.2 µM
In short: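 Modulation of EGF-driven AP-1 transcription was assessed with a beta-lactamase reporter in ME-180 cells. Compound and EC50 EGF were co-incubated 5 hours at 37 °C before 2.5-hour CCF4 loading at room temperature and dual-emission reading.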

[3] = target: Cytochrome P450 1A2 (Homo sapiens) (UniProt P05177); experiment: p450-cyp1a2 (AID 410); details: recombinant CYP1A2, luciferin-ME demethylation, luminescence; series mostly up to 25.6 µM; note: potency is the fitted concentration of half-maximal effect;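 for activity change, negative = inhibition: -100% = full effect of reference inhibitor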
In short: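 20nM CYP1A2, 100uM Luciferin-ME (=Km), 100mM KPO4; cpd 10 min RT; +NADPH regen, 60 min RT; stop/detect 20 min; luminescence. Normalized to furafylline 57 uM = full inhibition.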

[4] = Stat Signaling Pathway (AID 446; active = well fitted curve in either direction with a large enough effect, not every such curve was filed as active;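 note: ME-180 cervical cancer cells given 40 pM IL-6 alongside compound; SIE-controlled beta-lactamase reporter measured as 460/530 nm FRET emission ratio; % is set by controls: 0 for no effect and ±100 for the full control effect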); details: ME-180 (cervical carcinoma) SIE beta-lactamase reporter, IL-6 stimulated, 5 h; series mostly up to 17.2 µM
In short: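 Overnight-plated ME-180 cells bearing a STAT Inducible Element beta-lactamase reporter; 5 h co-exposure to compound and 40 pM IL-6; values normalized to 300 pM IL-6 and 125 nM JAK inhibitor controls.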

[5] = target: Glucocorticoid receptor (Homo sapiens) (UniProt P04150); experiment: GR-EFC Redistribution (AID 451); details: CHO-K1 GR-EFC translocation, beta-gal luminescence, 2 h; note: potency is the fitted concentration of half-maximal effect
In short: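 Translocation of GR-ED fusion to nuclear EA restores b-gal, read by luminescence after 1 h room-temperature detection. Engineered CHO-K1 biosensor cells, 1,000/well, exposed 2 h at 37 C to titrations up to 46 uM final.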

[6] = target: Mitogen-activated protein kinase 10 (Mus musculus) (UniProt Q61831); experiment: JNK3 AlphaScreen Assay (AID 530; active = well fitted curve in either direction with a large enough effect, not every such curve was filed as active;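 note: kinase came from lysate of stimulated human HepG2 cells; signal reports phosphorylation of biotinylated GST-cJun 1-79 at Ser73 with 10 µM ATP; % is set by controls: 0 for no effect and ±100 for the full control effect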); details: JNK3 lysate, c-Jun phosphorylation; series mostly up to 57.1 µM
In short: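 Kinase buffer: 20 mM Tris-HCl pH 7.6, 10 mM MgCl2, 1 mM DTT, 0.1 mM Na3VO4, 0.01% Tween-20; ATP 10 uM. Substrate biotin-GST-cJun(1-79), enzyme from activated HepG2 lysates. Detection by Ser73 phospho-antibody AlphaScreen.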

[7] = target: 3',5'-cyclic-AMP phosphodiesterase 4B (Homo sapiens) (UniProt Q07343); experiment: qHTS Assay for Inhibitors of PDE-IV (AID 607; active = well fitted activation curve with a large enough effect in the main read-out, with a control signal flat, not every such curve was filed as active; note: % of control where 0% means no effect); details: HEK293 ACTOne CNG channel cells, membrane potential fluorescence; series mostly up to 22.9 µM
In short: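 Live HEK293 cells with a modified cyclic nucleotide-gated (CNG) channel report intracellular cAMP via membrane-potential dye fluorescence (ex 535/em 590 nm). Endogenous PDE-IV was targeted. Compounds were tested at up to 22.9 uM final; RO 20-1724 100 uM served as control.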

[8] = target: Cytochrome P450 2D6 (Homo sapiens) (UniProt P10635); experiment: qHTS Assay for Inhibitors and Substrates of Cytochrome P450 2D6 (AID 891; active = well fitted curve in the direction sought with a large enough effect; an effect the other way counts as inactive or inconclusive; note: potency is the fitted concentration of half-maximal effect; nearly all actives have a fitted effect of over 60% in size); details: recombinant CYP2D6, luciferin-ME EGE luminescence; series mostly up to 57.1 µM
In short: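 Luminescent read-out of luciferin formed by 5 nM human CYP2D6 demethylating 30 uM Luciferin-ME EGE (Km level) over 60 min at room temperature after NADPH regeneration addition. Data normalized to full inhibition by 1.43 uM quinidine.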

[9] = qHTS Assay for Lipid Storage Modulators (AID 1519); details: Drosophila S3 cells, BODIPY lipid droplet/cell ratio, laser cytometry, cells loaded with oleic acid; for activity change, negative = inhibition: at 57.5 µM (top of the series); note: potency is the fitted concentration of half-maximal effect
In short: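 Cells seeded at 5,000 per well were treated with compounds over a concentration series and loaded with oleic acid (400 uM, as added). Lipid droplet fluorescence (488 nm excitation, 500-530 nm channel) was read by laser-scanning cytometry and normalized to 20 uM Triacsin C.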

[10] = target: Cytochrome P450 3A4 (Homo sapiens) (UniProt P08684); experiment: qHTS Assay for Inhibitors and Substrates of Cytochrome P450 3A4 (AID 884; active = well fitted curve in the direction sought with a large enough effect; an effect the other way counts as inactive or inconclusive; note: nearly all actives have a fitted effect of over 50% in size; note: potency is the fitted concentration of half-maximal effect); details: recombinant CYP3A4, Luciferin-PPXE luminescence; series mostly up to 57.1 µM
In short: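 Luminescent readout of luciferin produced by CYP3A4 (20 nM) dealkylation of Luciferin-PPXE, 25 uM (its KM). NADPH-driven reaction ran 60 min at RT after 10 min compound preincubation; data scaled to 57 uM ketoconazole as 100% inhibition.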

[11] = target: Cytochrome P450 3A4 (Homo sapiens) (UniProt P08684); experiment: qHTS Assay for Activators of Cytochrome P450 3A4 (AID 885; active = well fitted curve in the direction sought with a large enough effect; an effect the other way counts as inactive or inconclusive; note: nearly all actives have a fitted effect of over 65% in size; note: potency is the fitted concentration of half-maximal effect); details: recombinant CYP3A4, Luciferin-PPXE luminescence, 60 min; series mostly up to 57.1 µM
In short: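 Using 20nM recombinant human CYP3A4 in potassium phosphate (200mM), substrate Luciferin-PPXE at 25uM, luminescent luciferin detection followed a 60-min RT NADPH reaction; data scaled to 57 uM ketoconazole.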

[12] = target: Ubiquitin carboxyl-terminal hydrolase 1 (Homo sapiens) (UniProt O94782); experiment: Inhibitors of USP1/UAF1: Pilot qHTS (AID 504865; active = well fitted curve in the direction sought with a large enough effect; an effect the other way counts as inactive or inconclusive;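 note: rhodamine fluorescence freed from ubiquitin-rhodamine substrate followed over time; top concentration of the series differs between compounds; % is set by controls: 0 for no effect and ±100 for the full control effect; nearly all actives have a fitted effect of over 35% in size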); details: purified USP1/UAF1, Ub-rhodamine cleavage fluorescence; series mostly up to 114 µM
In short: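 USP1/UAF1 complex at 1 nM preincubated 15 min at room temperature with compound, then Ub-Rho substrate added at 150 nM final. Fluorescence (480/540 nm) read kinetically in 50 mM HEPES pH 7.8, 0.5 mM EDTA, 1 mM TCEP, 0.1 mg/ml BSA, 0.01% Tween-20.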

[13] = NFAT Signaling Pathway (AID 444; active = well fitted curve in either direction with a large enough effect, not every such curve was filed as active;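 note: carbachol stimulus at about its EC50 of 1 µM final; % is set by controls: 0 for no effect and ±100 for the full control effect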); details: Jurkat NFAT-bla M1, carbachol, beta-lactamase ratio, 5 h; at 7.69 µM (top of the series)
In short: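 Read-out: CCF4 FRET ratio (460 nm/530 nm) after 1 h RT dye loading, used for %activity and AC50 from titration series. Cells: Jurkat NFAT-β-lactamase/M1 line, treated with compound plus 1 uM carbachol for 5 h, 37 °C.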

[14] = measured here: cell count channel max response
[15] = measured here: lipid channel max response

Sequence of Cytochrome P450 1A2 (Homo sapiens) (P05177 whole entry, looked up): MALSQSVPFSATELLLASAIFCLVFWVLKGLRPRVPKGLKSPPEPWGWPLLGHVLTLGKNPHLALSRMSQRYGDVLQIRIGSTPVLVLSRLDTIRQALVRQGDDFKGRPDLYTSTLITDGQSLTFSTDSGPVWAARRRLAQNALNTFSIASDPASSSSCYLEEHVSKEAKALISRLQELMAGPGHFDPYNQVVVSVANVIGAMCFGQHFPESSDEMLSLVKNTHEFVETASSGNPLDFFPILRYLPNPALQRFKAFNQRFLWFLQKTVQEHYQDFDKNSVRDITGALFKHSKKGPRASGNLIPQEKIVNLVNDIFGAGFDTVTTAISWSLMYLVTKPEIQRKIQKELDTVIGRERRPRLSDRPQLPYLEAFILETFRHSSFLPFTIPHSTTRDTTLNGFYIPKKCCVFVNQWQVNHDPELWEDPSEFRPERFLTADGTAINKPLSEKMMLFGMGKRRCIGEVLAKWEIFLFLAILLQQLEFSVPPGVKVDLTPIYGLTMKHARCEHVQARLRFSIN
Sequence of Cytochrome P450 3A4 (Homo sapiens) (P08684 whole entry, looked up): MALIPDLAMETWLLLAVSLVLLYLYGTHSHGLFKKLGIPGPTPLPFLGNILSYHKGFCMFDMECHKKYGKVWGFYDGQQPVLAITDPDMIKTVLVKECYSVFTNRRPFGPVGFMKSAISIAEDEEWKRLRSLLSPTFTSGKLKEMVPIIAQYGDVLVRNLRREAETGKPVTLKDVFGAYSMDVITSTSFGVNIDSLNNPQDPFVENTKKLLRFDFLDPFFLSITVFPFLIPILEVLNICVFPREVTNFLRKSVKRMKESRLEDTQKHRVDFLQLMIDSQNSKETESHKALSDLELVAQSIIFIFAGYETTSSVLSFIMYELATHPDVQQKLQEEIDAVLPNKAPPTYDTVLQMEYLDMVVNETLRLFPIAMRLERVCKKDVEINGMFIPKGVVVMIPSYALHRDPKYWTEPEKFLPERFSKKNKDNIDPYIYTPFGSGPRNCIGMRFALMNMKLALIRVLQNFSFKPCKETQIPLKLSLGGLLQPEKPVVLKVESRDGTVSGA
Sequence of Lysosomal acid glucosylceramidase (Homo sapiens) (P04062 whole entry, looked up): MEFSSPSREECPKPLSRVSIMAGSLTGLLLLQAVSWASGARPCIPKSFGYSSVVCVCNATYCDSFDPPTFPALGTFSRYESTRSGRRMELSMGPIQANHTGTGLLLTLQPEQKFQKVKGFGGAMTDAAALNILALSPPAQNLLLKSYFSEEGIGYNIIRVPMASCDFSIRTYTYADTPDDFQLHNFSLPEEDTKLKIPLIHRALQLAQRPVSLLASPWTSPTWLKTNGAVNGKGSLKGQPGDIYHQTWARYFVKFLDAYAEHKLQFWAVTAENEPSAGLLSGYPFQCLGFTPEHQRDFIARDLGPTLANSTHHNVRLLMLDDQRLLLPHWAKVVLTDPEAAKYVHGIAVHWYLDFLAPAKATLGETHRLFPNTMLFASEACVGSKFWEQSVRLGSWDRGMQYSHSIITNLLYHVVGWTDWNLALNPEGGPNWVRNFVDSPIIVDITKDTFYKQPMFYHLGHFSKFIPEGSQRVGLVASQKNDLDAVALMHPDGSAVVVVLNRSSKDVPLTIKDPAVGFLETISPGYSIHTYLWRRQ
Sequence of 3',5'-cyclic-AMP phosphodiesterase 4B (Homo sapiens) (Q07343 whole entry, looked up): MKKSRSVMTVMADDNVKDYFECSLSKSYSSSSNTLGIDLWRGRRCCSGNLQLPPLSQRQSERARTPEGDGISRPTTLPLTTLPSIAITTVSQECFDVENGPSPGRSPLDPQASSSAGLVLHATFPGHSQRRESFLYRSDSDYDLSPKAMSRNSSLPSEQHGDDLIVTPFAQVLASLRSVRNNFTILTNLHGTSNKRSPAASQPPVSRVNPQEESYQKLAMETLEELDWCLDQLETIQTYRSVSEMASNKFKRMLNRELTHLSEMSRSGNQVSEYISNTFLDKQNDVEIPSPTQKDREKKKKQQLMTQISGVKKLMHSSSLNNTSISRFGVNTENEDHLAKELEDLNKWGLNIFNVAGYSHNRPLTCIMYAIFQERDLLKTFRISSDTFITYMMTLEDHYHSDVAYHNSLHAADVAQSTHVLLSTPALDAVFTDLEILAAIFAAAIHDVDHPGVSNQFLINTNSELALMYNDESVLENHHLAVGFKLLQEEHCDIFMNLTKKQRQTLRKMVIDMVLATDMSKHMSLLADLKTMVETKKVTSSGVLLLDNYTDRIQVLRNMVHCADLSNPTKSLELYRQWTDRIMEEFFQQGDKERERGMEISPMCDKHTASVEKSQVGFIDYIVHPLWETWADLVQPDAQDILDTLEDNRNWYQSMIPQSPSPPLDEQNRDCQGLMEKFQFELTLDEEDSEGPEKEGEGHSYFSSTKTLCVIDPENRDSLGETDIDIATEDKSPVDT
Sequence of Ubiquitin carboxyl-terminal hydrolase 1 (Homo sapiens) (O94782 whole entry, looked up): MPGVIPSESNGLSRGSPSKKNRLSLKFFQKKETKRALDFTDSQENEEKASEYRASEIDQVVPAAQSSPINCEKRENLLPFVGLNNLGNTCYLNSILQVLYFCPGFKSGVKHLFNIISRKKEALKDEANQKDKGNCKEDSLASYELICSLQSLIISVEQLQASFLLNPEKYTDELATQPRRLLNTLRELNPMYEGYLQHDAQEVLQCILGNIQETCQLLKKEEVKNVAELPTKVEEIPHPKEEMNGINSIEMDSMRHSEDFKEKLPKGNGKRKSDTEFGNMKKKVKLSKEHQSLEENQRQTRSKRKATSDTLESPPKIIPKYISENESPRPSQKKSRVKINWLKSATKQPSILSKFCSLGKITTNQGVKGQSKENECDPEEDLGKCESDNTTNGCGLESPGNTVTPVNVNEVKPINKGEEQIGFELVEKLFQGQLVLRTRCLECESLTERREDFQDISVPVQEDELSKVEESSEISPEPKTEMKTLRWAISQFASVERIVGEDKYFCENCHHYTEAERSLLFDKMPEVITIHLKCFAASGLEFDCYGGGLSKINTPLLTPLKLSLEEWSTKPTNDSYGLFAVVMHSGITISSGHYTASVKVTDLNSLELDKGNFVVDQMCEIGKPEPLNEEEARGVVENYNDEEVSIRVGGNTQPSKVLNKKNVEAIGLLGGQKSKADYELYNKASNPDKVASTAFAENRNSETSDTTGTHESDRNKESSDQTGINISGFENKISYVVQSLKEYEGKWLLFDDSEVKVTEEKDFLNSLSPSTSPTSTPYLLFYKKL
Sequence of Glucocorticoid receptor (Homo sapiens) (P04150 whole entry, looked up, the tested form may be a part): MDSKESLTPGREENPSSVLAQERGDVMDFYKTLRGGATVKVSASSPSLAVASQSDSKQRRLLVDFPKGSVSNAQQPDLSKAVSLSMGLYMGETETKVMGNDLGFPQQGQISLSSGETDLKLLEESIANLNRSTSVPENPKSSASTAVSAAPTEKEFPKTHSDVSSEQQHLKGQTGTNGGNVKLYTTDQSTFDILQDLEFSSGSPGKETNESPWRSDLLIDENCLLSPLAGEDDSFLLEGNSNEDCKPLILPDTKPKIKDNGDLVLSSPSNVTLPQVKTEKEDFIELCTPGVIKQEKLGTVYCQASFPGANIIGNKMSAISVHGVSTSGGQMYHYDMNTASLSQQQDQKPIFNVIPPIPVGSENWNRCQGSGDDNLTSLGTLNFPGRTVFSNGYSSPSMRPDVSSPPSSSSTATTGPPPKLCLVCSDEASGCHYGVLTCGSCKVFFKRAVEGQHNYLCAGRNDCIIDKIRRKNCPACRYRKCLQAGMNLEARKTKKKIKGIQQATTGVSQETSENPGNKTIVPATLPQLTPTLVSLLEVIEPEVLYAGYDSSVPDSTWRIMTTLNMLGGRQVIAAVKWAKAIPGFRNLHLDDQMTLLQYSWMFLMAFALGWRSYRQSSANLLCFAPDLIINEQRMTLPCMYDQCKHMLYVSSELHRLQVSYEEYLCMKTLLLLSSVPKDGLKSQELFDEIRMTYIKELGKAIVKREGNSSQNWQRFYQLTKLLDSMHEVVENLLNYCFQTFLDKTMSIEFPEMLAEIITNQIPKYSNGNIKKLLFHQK
Sequence of Cytochrome P450 2D6 (Homo sapiens) (P10635 whole entry, looked up): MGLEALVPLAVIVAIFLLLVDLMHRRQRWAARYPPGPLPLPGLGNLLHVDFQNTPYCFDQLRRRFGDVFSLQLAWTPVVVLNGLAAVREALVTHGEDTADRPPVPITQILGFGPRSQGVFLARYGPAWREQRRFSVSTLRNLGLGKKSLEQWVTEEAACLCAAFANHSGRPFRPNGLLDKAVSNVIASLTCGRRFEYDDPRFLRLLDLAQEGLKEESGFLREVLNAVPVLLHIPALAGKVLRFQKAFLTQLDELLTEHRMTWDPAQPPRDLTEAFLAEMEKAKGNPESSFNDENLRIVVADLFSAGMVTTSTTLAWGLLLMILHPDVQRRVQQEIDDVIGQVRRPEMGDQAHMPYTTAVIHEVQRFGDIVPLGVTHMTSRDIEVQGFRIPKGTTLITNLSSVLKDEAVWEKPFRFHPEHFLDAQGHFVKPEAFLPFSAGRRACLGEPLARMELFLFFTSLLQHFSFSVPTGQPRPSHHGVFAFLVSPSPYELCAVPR

| SMILES | Potency [1] | outcome [2] | Potency [3] | outcome [4] | Potency [5] | outcome [6] | Potency [7] | Potency [8] | activity change, negative = inhibition [9] | max response [9, 14] [%] | max response [9, 15] [%] | Potency [10] | Potency [11] | Potency [12] | Potency [9] | activity change, negative = inhibition [13] |
| --- | --- | --- | --- | --- | --- | --- | --- | --- | --- | --- | --- | --- | --- | --- | --- | --- |
| CC(C)CN1CC2(CCN(C(=O)c3ccncc3)CC2)C1 | > 11.4 µM (inactive) | inactive | inactive | inactive | > 46 µM (inactive) | inactive | inactive | 3.98 µM (active) | -1.63% (inactive) | 11.7 | 11.8 |  |  |  |  |  |
| c1cc(CN2CCC3(CCNCC3)CC2)ccn1 | > 11.4 µM (inactive) | inactive | inactive | inactive | > 46 µM (inactive) | inactive | inactive |  | 4.55% (inactive) | 10.7 | 18.5 |  |  |  |  |  |
| CC(C)NC(=O)N1CCC2(CC1)CCN(C(=O)Oc1ccccc1)CC2 | > 11.4 µM (inactive) | inactive | inactive | inactive | > 46 µM (inactive) | inactive | inactive |  | 2.9% (inactive) | -12.1 | -6.43 | inactive |  |  |  |  |
| CS(=O)(=O)N1CCC2(CC1)CN(Cc1ccncc1)C2 | > 11.4 µM (inactive) | inactive | inactive | inactive | > 46 µM (inactive) | inactive | inactive |  | 4.09% (inactive) | 21.7 | 27.2 |  | inactive |  |  |  |
| ClC1=C(Cl)C2(Cl)C3C4C=CC(C4)C3C1(Cl)C2(Cl)Cl (stereo not given) |  |  |  |  |  |  |  |  | 4.06% (inactive) | 9.06 | 23.4 | 3.16 µM (active) |  |  |  |  |
| CNC(=O)O/N=C/C(C)(C)SC |  |  |  |  |  | inactive |  |  | 7.39% (inactive) | 14.3 | 23.9 | inactive |  | inactive |  |  |
| O=C(O)COc1ccc(Cl)cc1Cl |  |  |  |  |  | inactive |  |  | -1.59% (inactive) | -3.68 | -7.52 | inactive |  | inactive |  |  |
| CCNc1nc(Cl)nc(NC(C)C)n1 |  |  |  |  |  | inactive |  |  | 7.77% (inactive) | 2.72 | 11.1 | inactive |  | inactive |  |  |
| O=C(c1csnn1)N1CCC2(CC1)CN(Cc1ccncc1)C2 | > 11.4 µM (inactive) | inactive | 10 µM (active) | inactive | > 46 µM (inactive) | inactive | inactive |  | 4.72% (inactive) | 6.9 | 14.2 |  | inactive |  |  |  |
| O=C(Oc1ccccc1)N1CCC2(CCCN(Cc3ccccc3)C2)CC1 | > 11.4 µM (inactive) | inactive | inactive | inactive | > 46 µM (inactive) | inactive | inactive |  | 2.57% (inactive) | 0.129 | 4.78 |  | inactive |  |  |  |
| ClC1=C(Cl)C2(Cl)C3C(Cl)C=CC3C1(Cl)C2(Cl)Cl (stereo not given) |  |  |  |  |  |  |  |  | 4.59% (inactive) | 11.3 | 18.4 | 10 µM (active) | inactive | inactive |  |  |
| COc1cc2c(cc1O)CC1c3c(cc(O)c(OC)c3-2)CCN1C (stereo not given) |  |  |  |  |  |  |  |  | 9.81% (inactive) | 24.1 | 38.2 | 25.1 µM (active) | inactive |  |  |  |
| COP(=S)(OC)Oc1ccc([N+](=O)[O-])cc1 |  |  |  |  |  | inactive |  |  |  | 19.5 | -54.1 | 3.98 µM (active) | inactive |  | 22.4 µM (active) |  |
| C=CCc1ccc(OC)cc1 |  |  |  |  |  | inactive |  |  | 1.63% (inactive) | 21.3 | 23.9 |  |  | inactive |  |  |
| O=S1OCC2C(CO1)C1(Cl)C(Cl)=C(Cl)C2(Cl)C1(Cl)Cl (stereo not given) |  |  |  |  |  | inactive |  |  | 5.66% (inactive) | -0.733 | 5.32 |  | inactive |  |  |  |
| O=C(Oc1ccccc1)N1CCC2(CCN(Cc3ccccc3)CC2)CC1 | > 11.4 µM (inactive) | inactive | inactive | inactive | > 46 µM (inactive) | inactive | inactive |  | 2.23% (inactive) | 2.36 | 6.48 | inactive |  |  |  |  |
| O=C(Nc1cccc(F)c1)N1CC[C@@]2(CCCN(C(=O)Oc3ccccc3)C2)C1 | > 11.4 µM (inactive) | inactive | 15.8 µM (active) | inactive | > 46 µM (inactive) | inactive |  |  | 7.1% (inactive) | 6.61 | 19.8 |  | inactive |  |  | -6.58% (inactive) |
| CN1CC[C@@]2(CCCN(C(=O)c3ccncc3)C2)C1 | > 11.4 µM (inactive) | inactive | inactive | inactive | > 46 µM (inactive) | inactive |  |  | 0.0036% (inactive) | 5.11 | 8.97 |  |  |  |  |  |
| O=C(Oc1ccccc1)N1CCC2(CC1)CN(C(c1ccccc1)c1ccccc1)C2 | > 11.4 µM (inactive) | inactive | inactive | inactive | > 46 µM (inactive) | inactive | inactive | 7.94 µM (active) | -5.67% (inactive) | -3.18 | -5.43 |  | 6.31 µM (active) |  |  | -29.6% (inactive) |
| O=C(c1ccco1)N1CCC[C@@]2(CCN(Cc3ccncc3)C2)C1 | > 11.4 µM (inactive) | inactive | 3.98 µM (active) | inactive | > 46 µM (inactive) | inactive | inactive |  | 3.05% (inactive) | 6.21 | 9.36 |  | inactive |  |  | -1.52% (inactive) |
